DPM-DC inhibit – blocks S. pneumoniae diphosphomevalonate decarboxylase; purified DPM-DC, PK/LDH coupled NADH fluorescence; calls only at 10 µM; 0.49% of 65,000 active;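 active = the 320 compounds with the highest percent inhibition in the single-dose primary screen, excluding strongly autofluorescent ones, cut at about 32% in these data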;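 also: kinetic rate of NADH fluorescence loss reporting ADP formed by the decarboxylase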
MK inhibit – S. pneumoniae mevalonate kinase inhibition; purified MK, PK/LDH-coupled NADH absorbance 340 nm; AID 555; 0.48% of 65,000 active; inhibition, % at 10 µM;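 active = ranked among the strongest by inhibition in the single 10 µM screen, a fixed top-ranked set picked for dose follow-up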
Autofluor 339 – intrinsic fluorescence of library compounds, ex339/em460 – biochemical, MLSMR library, data from DPM-DC assay, artefact control, profiling panel; 5.5% of 65,000 active; fluorescence fold increase at 10 µM; compound autofluorescence, ex339/em460 nm, NADH buffer; active compounds read high; 1 = no-compound wells, NADH background; AID 709;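 active = at 10 µM, mean starting fluorescence two-fold or more over control wells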;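 also: signal is the first read of a kinetic run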
A340 absorber – compounds absorbing at 340 nm; AID 708; fold change at 10 µM; compound absorbance at 340 nm, fold over control; 65,000 tested, under 10 active;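 active = at 10 µM dose, initial 340 nm absorbance at least 2 fold that of control wells; inactive = change under 2 fold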;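 also: initial absorbance extrapolated from kinetic A340 decline of NADH oxidation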
NADH coupling – blocks coupling enzymes of NAD/NADH assays | AID 774 | 0.02% of 65,000 active | IC50, µM (top dose mostly 10 µM) | coupled PK/LDH NADH assays, four targets;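 active = single-dose screening hits from any of four coupled enzyme assays that gave an IC50 when retested across doses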;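 also: the DPM-DC format reads NADH fluorescence rather than 340 nm absorbance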
Spn PMK inh – blocks S. pneumoniae phosphomevalonate kinase | purified PMK, PK/LDH-coupled NADH absorbance 340 nm | inhibition, % at 10 µM | 0.49% of 65,000 active | AID 539;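 active = top-ranked compounds by inhibition in the single 10 µM screen, taking a fixed number of the strongest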
Large screens that a line does not name were inactive. Hits are enriched below; roughly 6.5% of the tested compounds scored in any of these assays.

NC(=O)CSc1nnc(-c2ccc(S(=O)(=O)N3CCOCC3)cc2)n1CC1CCCO1 (stereo not drawn)	none
CCCCOc1ccc(C(=O)CCNC(C(=O)O)C(C)CC)cc1 (stereo not drawn)	none
Cc1cccc(-n2c(N)c(C(=O)NCCN3CCOCC3)c3nc4ccccc4nc32)c1	Autofluor 339 5.07 (not shown: DPM-DC inhibit)
CCn1cc(C(=O)NCc2ccccn2)c(=O)c2cc(F)c(N3CCN(C)CC3)cc21	none
Cc1cc(C)c2c(n1)nn1c(N3CCN(Cc4ccccc4)CC3)cc(C)nc21	Autofluor 339 3.9 (not shown: DPM-DC inhibit)
COC(=O)c1cc(OC)c(OC)cc1NC(=O)c1cccnc1	none
CCOC(=O)CC1C(=O)NCCN1C(=O)Nc1ccccc1 (stereo not drawn)	MK inhibit 49.0
Cc1ccc(C(=O)c2cc3c(cc2N)OCCO3)cc1	Spn PMK inh 27.0
COCCNC(=O)c1c(N)sc2c1CCCC2	Autofluor 339 2.1
Cc1ccc2nc3c(cc(C(=O)NCC4CCCO4)c(=N)n3CCCOC(C)C)c(=O)n2c1 (stereo not drawn)	Autofluor 339 3.7 (not shown: DPM-DC inhibit)
N=c1oc2ccc3ccccc3c2cc1-c1nnc2n1CCCCC2	Autofluor 339 2.1 (not shown: DPM-DC inhibit)
CSc1ccc(-c2c(C#N)c(N)nc3c2CCCC3)cc1	Autofluor 339 3.7 (not shown: DPM-DC inhibit)
Nc1nc2ccccc2nc1N	Autofluor 339 2.1
CC1(C)CC(=O)C(C(C2=C(O)CC(C)(C)CC2=O)c2cccc(O)c2)C(=O)C1 (stereo not drawn)	Spn PMK inh 29
CCOCCCn1c(=N)c(C(N)=S)cc2c(=O)n3cccc(C)c3nc21	none
N#Cc1nc(-c2cccs2)oc1NCCc1ccccc1	Autofluor 339 2.5 (not shown: DPM-DC inhibit)
COc1cc(CNC(=O)c2ccc(Cn3nc(C)c(Cl)c3C)o2)cc(OC)c1	none
CC1CCN(C(=O)CSc2ccc3nnc(-c4ccccc4)n3n2)CC1	Autofluor 339 2.25
CCOC(=O)c1cnn(-c2cc(C)c3ccccc3n2)c1N	none
COc1ccc(CN2CCN(S(=O)(=O)c3ccccc3)CC2)c(OC)c1	none
COc1ccc(CCC(=O)Nc2ccc(Br)cn2)cc1	none
Cc1oc2cc(O)ccc2c(=O)c1-c1cnn(-c2ccccc2)c1	Autofluor 339 2.5 (not shown: DPM-DC inhibit)
Cc1nn(-c2ccc(F)cc2)c2c1cc(C#N)c1nc3ccccc3n12	Autofluor 339 2.5 (not shown: DPM-DC inhibit)
COCCCNC(=O)C1CCN(S(=O)(=O)N(CC(C)C)CC(C)C)CC1	none
CCn1nnc(NC(=O)c2cccc(-c3cc4ccccc4oc3=O)c2)n1	MK inhibit 67, Autofluor 339 3.9 (not shown: DPM-DC inhibit)
Cc1nc2ccc(NC(=O)NCc3ccco3)cc2s1	none
COc1ccc(N2CCN(c3oc(-c4ccco4)nc3C#N)CC2)cc1	none
COC(=O)c1cc(-c2cccc(OC)c2)on1	none
CCCCc1c(O)nc(SCC(=O)Nc2ccc3c(c2)CCC3)[nH]c1=O	none
CCOCCCNC(=O)C1CCCN1C(=O)NC1CCCCC1 (stereo not drawn)	none
CCOc1ccc2nc(NCCNC(=O)C(C)C)c(C)cc2c1	Autofluor 339 4.72 (not shown: DPM-DC inhibit)
CCCCS(=O)(=O)Nc1ccc2ncn(C)c(=O)c2c1	Autofluor 339 3.5 (not shown: DPM-DC inhibit)
NC(=O)CSc1nnc(CNc2cccc(Cl)c2)n1CCc1ccccc1	none
CCn1cc(C(=O)O)c(=O)c2cc(F)c(N3CCN(C(=O)Nc4ccccc4)CC3)cc21	none
N#Cc1nc(COc2ccccc2)oc1NCCN1CCOCC1	none
COC(=O)c1c(NC(=O)COC(=O)Cn2cnc3ccccc32)sc(C)c1C	none
CCOC(=O)Cc1csc(NC(=O)C2CCCCC2C(=O)O)n1 (stereo not drawn)	none

Bioassay records: PubChem, SRMLSC
